Here are results for 15 compounds from PubChem BioAssay (EPA / NIEHS).

In general, AC50 refers to the concentration at which the activity in the assay is half-maximal.

Results filed as inconclusive are left out. Calls of active or inactive are those of the source. Rule for the calls, unless noted: active = hit-call score of the fitted dose curve at least 0.9, where 1 is the maximum; inconclusive = response in the unintended direction; inactive = score below 0.9.

Read-out in experiment [1]: ABC Transporter (ABCB1), ABCB1 (gene 5243)
The experiment in a line: CLD_ABCB1_48hr: CellzDirect (CLD) Gene Expression Assay for ABC Transporter (ABCB1) at 48 hours (AID 2283695). A digest of the protocol: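 ABCB1 mRNA was measured by quantitative nuclease protection assay (chemiluminescence) 48 h after dosing. Human hepatocyte cultures from two separate donors received fresh dosing solutions daily for two days, with 0.2% DMSO as vehicle. Positive-direction fit against DMSO.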

Read-out in experiment [2]: Cytochrome P450 2B6 (Homo sapiens) (UniProt P20813)
In words: CLD_CYP2B6_48hr: CellzDirect (CLD) Gene Expression Assay for xenobiotic metabolism (CYP2B6) at 48 hours (AID 2283699).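 Note: actives raise transcript level above DMSO so potency reflects induction.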 Put shortly:
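CYP2B6 transcript induction, read by quantitative nuclease protection (S1 digestion, chemiluminescent detection) 48 h after dosing, is fitted upward against 0.2% DMSO. Cultured human liver primary cells, two donor preparations, received fresh chemical daily over multiple concentrations.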

Read-out in experiment [3]: alkyl and aryl transferase (GSTA2), GSTA2 (gene 2939)
In words: CLD_GSTA2_24hr: CellzDirect (CLD) Gene Expression Assay for alkyl and aryl transferase (GSTA2) at 24 hours (AID 2283693). Put shortly: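 GSTA2 transcript levels were quantified by quantitative nuclease protection assay in primary human hepatocytes 24 h after daily dosing with fresh solutions at multiple concentrations; 0.2% DMSO vehicle as baseline, cytotoxicity flagged morphologically.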

Read-out in experiment [4]: ABC Transporter (ABCB11), ABCB11 (gene 8647)
In words: CLD_ABCB11_48hr: CellzDirect (CLD) Gene Expression Assay for ABC Transporter (ABCB11) at 48 hours (AID 2283697). Put shortly:
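Induction of ABCB11 mRNA relative to 0.2% DMSO, measured at 48 h by qNPA chemiluminescence. Cultured human hepatocytes (two donors) received fresh dosing solutions at several concentrations on two consecutive days.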

Read-out in experiment [5]: Cytochrome P450 2C19 (Homo sapiens) (UniProt P33261)
In words: CLD_CYP2C19_48hr: CellzDirect (CLD) Gene Expression Assay for xenobiotic metabolism (CYP2C19) at 48 hours (AID 2283700).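 Note: fitted upward so actives raise CYP2C19 mRNA above the 0.2% DMSO vehicle.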 A digest of the protocol: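 CYP2C19 mRNA induction read by chemiluminescent quantitative nuclease protection assay after 48 h, with fresh compound added daily for two days to cultured human liver hepatocytes. Activity fitted upward against 0.2% DMSO vehicle.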

Experiment [6] in a line: CLD_ACTIN_48hr: CellzDirect (CLD) Gene Expression Assay for Baseline Control (Actin) at 48 hours (AID 2283702). A digest of the protocol:
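Background-control actin mRNA read by qNPA chemiluminescence at 48 h. Human hepatocyte cultures from two donors received fresh multi-concentration chemical doses daily for two days; 0.2% DMSO served as vehicle baseline.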

Read-out in experiment [7]: Cytochrome P450 3A4 (Homo sapiens) (UniProt P08684)
The experiment in a line: CLD_CYP3A4_24hr: CellzDirect (CLD) Gene Expression Assay for xenobiotic metabolism (CYP3A4) at 24 hours (AID 2283689). A digest of the protocol: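 CYP3A4 mRNA induction read by quantitative nuclease protection (chemiluminescence) 24 hr after dosing. Cultured human hepatocytes (two donor preparations) treated daily, vehicle 0.2% DMSO; phase-contrast morphology annotates cytotoxicity.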

Read-out in experiment [8]: Cytochrome P450 2C9 (Homo sapiens) (UniProt P11712)
In words: CLD_CYP2C9_48hr: CellzDirect (CLD) Gene Expression Assay for xenobiotic metabolism (CYP2C9) at 48 hours (AID 2283701; active = hit-call score of the fitted dose curve at least 0.9, where 1 is the maximum; inactive = score below 0.9). Put shortly:
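mRNA level measured by quantitative nuclease protection (S1 digestion, chemiluminescent detection) in lysates of human primary hepatocytes exposed 48 h with daily re-dosing. Induction fitted positively versus 0.2% DMSO; morphology-based cytotoxicity flagged yes/no.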

Read-out in experiment [9]: organic anion transporter (SLCO1B1), SLCO1B1 (gene 10599)
In words: CLD_SLCO1B1_24hr: CellzDirect (CLD) Gene Expression Assay for organic anion transporter (SLCO1B1) at 24 hours (AID 2283690). Put shortly:
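SLCO1B1 mRNA induction read at 24 h by quantitative nuclease protection assay (chemiluminescence), analyzed against DMSO baseline. Human hepatocyte cultures from separate donors received fresh dosing solutions daily; vehicle 0.2% DMSO; cytotoxicity flagged by phase-contrast morphology.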

Cytochrome P450 2C19 (Homo sapiens), sequence (P33261 whole entry, looked up): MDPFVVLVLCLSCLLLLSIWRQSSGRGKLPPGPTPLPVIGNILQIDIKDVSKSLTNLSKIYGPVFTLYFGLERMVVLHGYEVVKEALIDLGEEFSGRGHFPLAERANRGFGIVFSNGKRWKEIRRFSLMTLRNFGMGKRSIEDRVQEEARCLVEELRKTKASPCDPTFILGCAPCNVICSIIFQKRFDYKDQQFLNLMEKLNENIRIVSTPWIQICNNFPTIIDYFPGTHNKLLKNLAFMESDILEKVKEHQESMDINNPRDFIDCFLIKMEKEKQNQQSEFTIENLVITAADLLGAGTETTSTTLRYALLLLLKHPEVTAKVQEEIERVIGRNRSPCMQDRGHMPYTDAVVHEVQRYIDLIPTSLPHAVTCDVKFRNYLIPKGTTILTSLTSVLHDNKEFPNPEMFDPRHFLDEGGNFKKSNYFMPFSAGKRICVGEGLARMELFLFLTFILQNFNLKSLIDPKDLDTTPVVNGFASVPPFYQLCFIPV
Cytochrome P450 3A4 (Homo sapiens), sequence (P08684 whole entry, looked up): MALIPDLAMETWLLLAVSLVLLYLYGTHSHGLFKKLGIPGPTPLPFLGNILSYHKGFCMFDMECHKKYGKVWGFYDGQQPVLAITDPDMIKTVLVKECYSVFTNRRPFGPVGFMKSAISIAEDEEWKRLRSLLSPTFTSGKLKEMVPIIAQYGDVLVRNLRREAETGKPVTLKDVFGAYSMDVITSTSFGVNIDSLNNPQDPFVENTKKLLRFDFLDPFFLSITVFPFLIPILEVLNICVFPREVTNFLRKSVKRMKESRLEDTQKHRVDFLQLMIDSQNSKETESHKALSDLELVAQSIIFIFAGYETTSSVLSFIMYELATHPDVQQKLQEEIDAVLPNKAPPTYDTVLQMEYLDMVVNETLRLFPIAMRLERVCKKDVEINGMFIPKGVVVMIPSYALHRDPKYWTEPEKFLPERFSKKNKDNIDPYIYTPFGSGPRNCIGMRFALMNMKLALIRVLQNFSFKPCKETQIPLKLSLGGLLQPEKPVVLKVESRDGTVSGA

For the compound `C=CC1(C)OC(=O)N(c2cc(Cl)cc(Cl)c2)C1=O` (stereo not drawn), the outcome in experiment [1] was inactive.

As for `CCON=C(CC)C1=C(O)CC(c2c(C)cc(C)cc2C)CC1=O` (stereo not drawn), in [1], the call was inactive.

Turning to `CC(C)(C)c1ccc(CSc2cnn(C(C)(C)C)c(=O)c2Cl)cc1`, the result in experiment [2] was inactive.

With `CNC(=O)ON=CC(C)(C)SC`, the outcome in experiment [2] was inactive.

On to `CS/C(C)=N/OC(=O)N(C)SN(C)C(=O)O/N=C(\C)SC`, for which the outcome in [3], in experiment [4], in [5] and in experiment [6] was inactive.

As to `CC(C)Oc1cc(-n2nc(C(C)(C)C)oc2=O)c(Cl)cc1Cl`, the half-maximal activity concentration (AC50) in [7] is 1900 nM (active); in [2], 2670 nM (active). The result in experiment [8] was inactive.

With `Fc1ccc(Oc2ccnc3cc(Cl)cc(Cl)c23)cc1`, the compound was classed as inactive in experiment [3] and in experiment [8].

As for `OC(c1ccc(Cl)cc1)(c1cncnc1)c1ccccc1Cl` (stereo not drawn), the AC50 in [7] was 542 nM (active). Also, the result in [3] and in experiment [6] was inactive.

Regarding `COc1nc(NC(C)C)nc(NC(C)C)n1`, the AC50 in experiment [7] was 1900 nM (active); in experiment [2] it was 5980 nM (active). Further, the outcome in experiment [4], in experiment [5] and in experiment [8] was inactive.

Regarding `COC(=O)C=C(C)OP(=O)(OC)OC`, the result in [9], in [4], in [5] and in experiment [6] was inactive.

In the case of `COP(=S)(OC)Oc1nc(Cl)c(Cl)cc1Cl`, the AC50 in experiment [7] is 3970 nM (active). Further, the result in experiment [3] and in experiment [8] was inactive.

As to `COP(N)(=O)SC` (stereo not drawn), the compound was classed as inactive in experiment [9], in experiment [5], in experiment [8] and in experiment [6].

Consider `N#Cc1nn(-c2c(Cl)cc(C(F)(F)F)cc2Cl)c(N)c1S(=O)C(F)(F)F` (stereo not drawn), for which, in [7], the AC50 is 1890 nM (active). The compound was called inactive in experiment [3] and in experiment [6].

With `CO/C=C(/C(=O)OC)c1ccccc1Oc1cc(Oc2ccccc2C#N)ncn1`, the outcome in experiment [3], in [8] and in [6] was inactive. The AC50 in experiment [2] was 2460 nM (active).

As for `COc1ccc(C(c2ccc(OC)cc2)C(Cl)(Cl)Cl)cc1`, the compound was classed as inactive in experiment [9], in [3], in experiment [5] and in [8].
